# Results: PubChem BioAssay AID2546 (National Center for Advancing Translational Sciences (NCATS), 2010)
# Screen size: about 310,000 compounds; about 11,000 (3.5%) were called active. Inconclusive results (about 8%) are left out. This is one part of a sample in which actives are shown more often than they occur. Unmarked numbers belong to inactive results. The call rests on the fitted dose curve; in most records, active means well fitted inhibition curve with a large enough effect; inconclusive means small, poorly fitted or top-dose-only effect, or effect the other way; inactive means flat fitted curve, though single readings scatter.
# Test: VP16 counterscreen qHTS for inhibitors of ROR gamma transcriptional activity;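 further: Gal4-VP16 expression switched on by copper sulfate through the metallothionein promoter; nearly all actives have a fitted effect of over 50% in size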
# Conditions: Drosophila S2 Gal4-VP16 UAS-luciferase, luminescence, 20 h; series mostly up to 53.6 µM; activity, negative = inhibition: at the top concentration
# On the % scale 0 is the no-effect control and ±100 the full control effect; potency means the concentration at half of the fitted maximal effect.
SMILES,"activity, negative = inhibition",Potency
COCCN(CCOC)S(=O)(=O)c1ccc(C(=O)Nc2nc3c(s2)CCc2ccccc2-3)cc1,–,12.6 µM (active)
CCOC(=O)c1ccc(NC(=O)Cn2nnc(-c3ccc(C)cc3)n2)cc1,3.09%,–
CCOc1ccc(C(C(=O)NC2CCCC2)N(C(=O)c2snc(C(N)=O)c2N)C2CCCC2)cc1 (stereo unspecified),13.5%,–
CCOc1ccc(-c2nc(N)ncc2-c2ccccc2OC)c(O)c1,-5.66%,–
CCOc1ccc(-c2noc(CCC(=O)NC3CCCC3)n2)cc1OC,6.06%,–
O=C(O)c1ccccc1C(=O)Nc1nc(-c2ccccc2)cs1,0.0927%,–
COc1ccc(NC(=O)c2sc3nc(C)nc(N4CCN(c5ccccn5)CC4)c3c2C)c(OC)c1,-22.9%,–
C/C(=N/NC(=O)c1cc(Cl)ccc1O)C12CC3CC(CC(C3)C1)C2,-5.44%,–
Cc1cc(-c2ccc(S(=O)(=O)N3CCN(c4cccc(C(F)(F)F)c4)CC3)s2)on1,-17.3%,–
Brc1ccc(-c2noc(-c3ccccc3)n2)o1,-15.6%,–
COc1ccc(OCc2cc(C(=O)N3CCCC3)no2)c2ccccc12,12.5%,–
CCOC(=O)c1c(NC(=S)Nc2ccccc2)sc2c1CCN(C)C2,-15.1%,–
CCCN(CC1COc2ccccc2O1)C(=S)Nc1ccc(C)cc1 (stereo unspecified),–,12.6 µM (active)
O=c1[nH]cccc1-c1nc2ccccc2n1Cc1ccc(Cl)cc1,-21.2%,–
CC(NC(=O)CCCC1CCCCC1)c1ccc(S(N)(=O)=O)cc1 (stereo unspecified),4.41%,–
COC(=O)c1c(NC(=O)c2ccccc2F)sc2c1C(C(=O)OC)CC2 (stereo unspecified),6.15%,–
C=C(C)COc1ccc(-c2n[nH]c(C)c2-c2ccccc2OC)c(O)c1,–,14.1 µM (active)
O=C(C[n+]1cc(Br)cc2ccccc21)c1ccc(F)cc1,16.3%,–
CC1CCCN(S(=O)(=O)c2ccc(-c3ccc(=O)[nH]n3)o2)C1 (stereo unspecified),-0.807%,–
O=C(c1cc(C(=O)N2CCN(c3ccc(F)cc3)CC2)cc([N+](=O)[O-])c1)N1CCN(c2ccc(F)cc2)CC1,-15.2%,–
CCOc1c(Cl)cc(/C=N/O)cc1OC,4.4%,–
Cc1ccc(OS(=O)Nc2cccc3nccnc23)cc1 (stereo unspecified),–,3.16 µM (active)
CC(C)(C)c1ccc(SCCc2ccncc2)cc1,–,17.8 µM (active)
Cc1c(C(=O)N2CCCc3ccccc32)oc2ccccc12,-1.3%,–

SMILES,"activity, negative = inhibition",Potency
C/C(=N\NC(=O)c1ccc2ccccc2c1)c1cccnc1,-1.37%,–
N#C/C(=C(/O)COc1cccc2ccccc12)c1nc2ccccc2[nH]1,–,7.94 µM (active)
CC1CCN(S(=O)(=O)c2ccc(NC(=O)C3CC(=O)N(c4ccccc4)C3)cc2)CC1 (stereo unspecified),-1.06%,–
CC/C(=N\NC(=S)NC(C)C)c1ccc(OC(F)F)cc1,-4.95%,–
Cc1cc(CN(C)C(=O)c2cc(COc3ccc(C)c(C)c3)on2)n[nH]1,-25.2%,–
CC(C)c1c(C(=O)N/N=C/c2ccc(-c3ccccc3)cc2)nnn1-c1nonc1N,-8.19%,–
Cc1ccc2nc(N3C(=O)C(O)=C(C(=O)c4ccco4)C3c3cccc(O)c3)sc2c1 (stereo unspecified),-7.39%,–
Cc1cc(C(=O)N/N=C/c2ccccc2[N+](=O)[O-])c(C)o1,13.8%,–
CCCCNC(=S)N/N=C1\CCCCc2ccccc21,–,4.47 µM (active)
COc1cc2ccccc2cc1C(=O)N(CCN(C)C)c1nc2c(F)cccc2s1,-13.9%,–
O=C(COC(=O)c1cccs1)NCc1cccs1,28.5%,–
Cc1cc(C)n(-c2nc(SCC(=O)N3CCCC3)c3c4c(sc3n2)CCCC4)n1,–,10 µM (active)
O=C(/C=C/c1cccc([N+](=O)[O-])c1)N1CCN(Cc2ccccc2)CC1,0.48%,–
COc1cccc(CNc2nc(C(F)(F)F)nc3ccccc23)c1,-10.5%,–
CCCOc1ccc(Cc2c(O)nc(SC)[nH]c2=O)cc1C,-7.9%,–
CCOc1ccccc1N1CCN(C(=S)Nc2ccc(S(N)(=O)=O)cc2)CC1,-15.7%,–
c1ccc2c(Nc3ccncc3)nc(-c3ccc4c(c3)OCO4)nc2c1,–,17.8 µM (active)
COC(=O)c1c(NC(=O)c2ccc(S(=O)(=O)N3CCOCC3)cc2)sc2c1CCN(C(C)C)C2,-1.8%,–
COc1ccc(CNS(=O)(=O)c2ccc(-c3cnc(C4CC4)o3)cc2)cc1,-15.3%,–
COc1cc(Nc2nc3ccc(Cl)cc3n3cnnc23)cc(OC)c1OC,-7.36%,–
N#Cc1ccc(C(=O)Nc2cccc3cccnc23)c(F)c1,-9.47%,–
CCC(C(=O)NCc1cccnc1)n1nc(C)c2sc3ccccc3c2c1=O (stereo unspecified),-10.1%,–
Cn1cccc1-c1nc2ccccc2n1C,-16.5% [at 10 µM],–
CCOC(=O)C1CCN(C(=O)COc2cccc3ccccc23)CC1,8.47%,–

SMILES,"activity, negative = inhibition",Potency
CC(=O)N1CCCc2cc(S(=O)(=O)N3CCCC(C(=O)NCc4ccc(Cl)cc4)C3)ccc21 (stereo unspecified),-0.363%,–
COc1ccc(Nc2cc(C)nc(-n3nc(C)cc3C)n2)cc1,–,1.12 µM (active)
CC(Oc1ccc(Br)cc1Br)C(=O)NC1CCCC1 (stereo unspecified),-2.5%,–
COc1ccc(N(C(=O)c2cccnc2)S(=O)(=O)c2ccc(OC)c(OC)c2)cc1,-4.37%,–
CC(C)c1ccc(NC2CCCN(C(=O)c3ccncc3)C2)cc1 (stereo unspecified),–,1.58 µM (active)
COc1cc(/C=N/NC(=O)c2ccoc2C)ccc1OCCN1CCCCC1,-3.7%,–
CCN(CC)c1ccc(C(=O)NNC(=O)CCc2nc3ccccc3c(=O)[nH]2)cc1,2.44%,–
CN(C)CCSc1nc(N)c2c3c(sc2n1)COC(C)(C)C3,-8.2%,–
O=C(OCC(=O)N1CCN(C(=O)c2ccco2)CC1)c1cccc(O)c1,-0.905%,–
CC(C)n1c(=S)[nH]c2cc(C(F)(F)F)ccc21,–,10 µM (active)
CCn1c(=S)[nH]c2sc3c(c2c1=O)CCCCC3,–,1.12 µM (active)
Cc1cc(NC(=O)c2ccco2)c(=O)n(Cc2c(F)cccc2Cl)c1,-2.23%,–
CC(C)(C)NC(=O)C(=O)NN=C1CCCCCCC1,13.8%,–
CCOc1ncccc1C(=O)NCCc1ccc(OC)cc1,-0.0396%,–
O=C(CCC(=O)N/N=C/c1ccc(Br)o1)N/N=C/c1ccc(Br)o1,-5.41%,–
CCOC(=O)C1(CCOc2ccccc2)CCN(Cc2ccc(C#CCCO)cc2)CC1,-12.6%,–
Cc1ccc(S(=O)(=O)c2c[nH]c3ccc(C)cc3c2=O)cc1,-3.91%,–
CC1CC(C)CN(S(=O)(=O)c2cccc3nonc23)C1 (stereo unspecified),-2.88%,–
CC(=O)/C(=N\Nc1ccc(Cl)cc1Cl)Sc1cccc2cccnc12,–,5.01 µM (active)
Cc1cc(-c2nnc(SCC(=O)Nc3ccc(S(N)(=O)=O)cc3)n2N)n[nH]1,-11.2%,–
Cc1[nH]n(-c2ccccc2)c(=O)c1N=Nc1ccccc1C(=O)N1CCCCC1,3.52%,–
CC(C)c1cc(C(=O)N/N=C/c2ccoc2)c(O)c(C(C)C)c1,–,3.16 µM (active)
O=[N+]([O-])c1ccccc1N/N=C1\CCc2ccccc21,7.72%,–
